Test results published in paper PMC11006913.

What was measured:
Experiment in all cases: PBM; 200 nM protein, PBS
Details in all cases: dsDNA, one strand shown
[1] = biological target: ALX3 (Homo sapiens, UniProt O95076 139-225, N203Q)
[2] = biological target: ALX3 (Homo sapiens, UniProt O95076 139-225)
[3] = biological target: PROP1 (Homo sapiens, UniProt O75360 56-141)
[4] = biological target: PROP1 (Homo sapiens, UniProt O75360 56-141, R99H)
[5] = biological target: ALX3 (Homo sapiens, UniProt O95076 139-225, L168Q)
Sequence of ALX3 (Homo sapiens, UniProt O95076 139-225, L168Q) (O95076 139-225 L168Q): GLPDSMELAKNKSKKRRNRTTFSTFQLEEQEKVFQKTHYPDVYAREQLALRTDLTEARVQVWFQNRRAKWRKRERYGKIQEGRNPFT

[6] = biological target: ALX3 (Homo sapiens, UniProt O95076 139-225, L168V)
Sequence of ALX3 (Homo sapiens, UniProt O95076 139-225, L168V) (O95076 139-225 L168V): as the sequence (O95076 139-225 L168Q) above, with Q30V counted along it

[7] = biological target: PROP1 (Homo sapiens, UniProt O75360 56-141, F88S)
Sequence of PROP1 (Homo sapiens, UniProt O75360 56-141, F88S) (O75360 56-141 F88S): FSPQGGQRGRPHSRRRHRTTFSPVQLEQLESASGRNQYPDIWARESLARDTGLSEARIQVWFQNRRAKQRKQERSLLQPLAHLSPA

[8] = biological target: ALX3 (Homo sapiens, UniProt O95076 139-225, N203S)
Sequence of ALX3 (Homo sapiens, UniProt O95076 139-225, N203S) (O95076 139-225 N203S): as the sequence (O95076 139-225 L168Q) above, with Q30L, N65S counted along it

[9] = biological target: HOXC9 (Homo sapiens, UniProt P31274 178-260, R222W)
Sequence of HOXC9 (P31274 178-260 R222W): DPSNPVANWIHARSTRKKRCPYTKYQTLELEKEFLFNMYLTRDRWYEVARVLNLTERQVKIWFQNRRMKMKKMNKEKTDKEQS

[10] = biological target: HOXD13 (Homo sapiens, UniProt P35453 263-343, T313R)
Sequence of HOXD13 (Homo sapiens, UniProt P35453 263-343, T313R) (P35453 263-343 T313R): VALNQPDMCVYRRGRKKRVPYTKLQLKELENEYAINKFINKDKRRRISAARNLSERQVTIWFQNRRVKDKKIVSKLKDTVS

[11] = biological target: HOXD13 (Homo sapiens, UniProt P35453 263-343)
Sequence of HOXD13 (Homo sapiens, UniProt P35453 263-343) (P35453 263-343): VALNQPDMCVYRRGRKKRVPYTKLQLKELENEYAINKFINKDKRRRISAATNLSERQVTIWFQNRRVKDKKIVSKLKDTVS

Sequence of ALX3 (Homo sapiens, UniProt O95076 139-225, N203Q) (O95076 139-225 N203Q): as the sequence (O95076 139-225 L168Q) above, with Q30L, N65Q counted along it
Sequence of ALX3 (Homo sapiens, UniProt O95076 139-225) (O95076 139-225): as the sequence (O95076 139-225 L168Q) above, with Q30L counted along it
Sequence of PROP1 (Homo sapiens, UniProt O75360 56-141, R99H) (O75360 56-141 R99H): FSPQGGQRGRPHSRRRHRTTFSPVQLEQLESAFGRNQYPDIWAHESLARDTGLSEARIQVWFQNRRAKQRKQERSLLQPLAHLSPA
Sequence of PROP1 (Homo sapiens, UniProt O75360 56-141) (O75360 56-141): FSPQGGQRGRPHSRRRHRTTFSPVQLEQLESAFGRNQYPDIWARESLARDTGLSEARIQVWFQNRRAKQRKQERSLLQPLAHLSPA

**Q.** Which results are given for ACCCCCGC?
**A.** binding signal [1]: 7.74 upbm affinity estimate (log intensity, higher = more binding, comparable within an allelic series); binding signal [2]: 7.66 upbm affinity estimate (log intensity, higher = more binding, comparable within an allelic series); binding signal [3]: 6.56 upbm affinity estimate (log intensity, higher = more binding, comparable within an allelic series); binding signal [4]: 6.52 upbm affinity estimate (log intensity, higher = more binding, comparable within an allelic series); binding signal [5]: 7.66 upbm affinity estimate (log intensity, higher = more binding, comparable within an allelic series); binding signal [6]: 7.68 upbm affinity estimate (log intensity, higher = more binding, comparable within an allelic series); binding signal [7]: 6.34 upbm affinity estimate (log intensity, higher = more binding, comparable within an allelic series); binding signal [8]: 7.73 upbm affinity estimate (log intensity, higher = more binding, comparable within an allelic series)

**Q.** Which binding signal [1] does the source give for AGCGGGAC here?
**A.** The binding signal was 7.69 upbm affinity estimate (log intensity, higher = more binding, comparable within an allelic series).

**Q.** What about the binding signal [2] of the same sequence?
**A.** Its binding signal is 7.54 upbm affinity estimate (log intensity, higher = more binding, comparable within an allelic series).

**Q.** What about the binding signal [5] of the same sequence?
**A.** Its binding signal is 7.62 upbm affinity estimate (log intensity, higher = more binding, comparable within an allelic series).

**Q.** And the binding signal [6]?
**A.** The binding signal was 7.69 upbm affinity estimate (log intensity, higher = more binding, comparable within an allelic series).

**Q.** What about the binding signal [8] of the same sequence?
**A.** The binding signal was 7.73 upbm affinity estimate (log intensity, higher = more binding, comparable within an allelic series).

**Q.** ATAAATAA was tested. Which binding signal [1] did it give?
**A.** The binding signal was 8.6 upbm affinity estimate (log intensity, higher = more binding, comparable within an allelic series).

**Q.** And the binding signal [9]?
**A.** The binding signal was 11.1 upbm affinity estimate (log intensity, higher = more binding, comparable within an allelic series).

**Q.** What about the binding signal [8] of the same sequence?
**A.** Its binding signal is 8.76 upbm affinity estimate (log intensity, higher = more binding, comparable within an allelic series).

**Q.** With ATAACACG as the sequence, how does the binding signal [10] read?
**A.** The binding signal was 10.1 upbm affinity estimate (log intensity, higher = more binding, comparable within an allelic series).

**Q.** What about the binding signal [11] of the same sequence?
**A.** Its binding signal is 10.7 upbm affinity estimate (log intensity, higher = more binding, comparable within an allelic series).

**Q.** With AGTTAATA as the sequence, how does the binding signal [1] read?
**A.** The binding signal was 8.54 upbm affinity estimate (log intensity, higher = more binding, comparable within an allelic series).

**Q.** And the binding signal [8]?
**A.** The binding signal was 8.65 upbm affinity estimate (log intensity, higher = more binding, comparable within an allelic series).

**Q.** Which binding signal [1] does the source give for ATCGCTAA here?
**A.** Its binding signal is 8.25 upbm affinity estimate (log intensity, higher = more binding, comparable within an allelic series).

**Q.** What about the binding signal [2] of the same sequence?
**A.** The binding signal was 9.67 upbm affinity estimate (log intensity, higher = more binding, comparable within an allelic series).

**Q.** And the binding signal [8]?
**A.** The binding signal was 8.28 upbm affinity estimate (log intensity, higher = more binding, comparable within an allelic series).

**Q.** For ATTTAAAT, which binding signal [1] is on record?
**A.** The binding signal was 8.56 upbm affinity estimate (log intensity, higher = more binding, comparable within an allelic series).

**Q.** And the binding signal [8]?
**A.** Its binding signal is 8.68 upbm affinity estimate (log intensity, higher = more binding, comparable within an allelic series).

**Q.** Which binding signal [1] does the source give for AATATTAA here?
**A.** Its binding signal is 8.6 upbm affinity estimate (log intensity, higher = more binding, comparable within an allelic series).

**Q.** And the binding signal [8]?
**A.** Its binding signal is 8.69 upbm affinity estimate (log intensity, higher = more binding, comparable within an allelic series).

**Q.** How did the binding signal [10] turn out when TATATTAA was run?
**A.** The binding signal was 10.7 upbm affinity estimate (log intensity, higher = more binding, comparable within an allelic series).

**Q.** How did the binding signal [1] turn out when CTAACAAC was run?
**A.** Its binding signal is 8.26 upbm affinity estimate (log intensity, higher = more binding, comparable within an allelic series).

**Q.** What about the binding signal [2] of the same sequence?
**A.** Its binding signal is 9.15 upbm affinity estimate (log intensity, higher = more binding, comparable within an allelic series).

**Q.** What about the binding signal [8] of the same sequence?
**A.** The binding signal was 8.24 upbm affinity estimate (log intensity, higher = more binding, comparable within an allelic series).

**Q.** For AGATTTTA, which binding signal [1] is on record?
**A.** Its binding signal is 8.19 upbm affinity estimate (log intensity, higher = more binding, comparable within an allelic series).

**Q.** What about the binding signal [2] of the same sequence?
**A.** Its binding signal is 9.08 upbm affinity estimate (log intensity, higher = more binding, comparable within an allelic series).

**Q.** And the binding signal [8]?
**A.** Its binding signal is 8.26 upbm affinity estimate (log intensity, higher = more binding, comparable within an allelic series).

**Q.** Which binding signal [1] does the source give for ATTATTTA here?
**A.** The binding signal was 8.54 upbm affinity estimate (log intensity, higher = more binding, comparable within an allelic series).

**Q.** And the binding signal [8]?
**A.** The binding signal was 8.69 upbm affinity estimate (log intensity, higher = more binding, comparable within an allelic series).

**Q.** How did the binding signal [1] turn out when CTCCAGCC was run?
**A.** Its binding signal is 7.6 upbm affinity estimate (log intensity, higher = more binding, comparable within an allelic series).

**Q.** What about the binding signal [2] of the same sequence?
**A.** The binding signal was 7.5 upbm affinity estimate (log intensity, higher = more binding, comparable within an allelic series).

**Q.** And the binding signal [5]?
**A.** The binding signal was 7.62 upbm affinity estimate (log intensity, higher = more binding, comparable within an allelic series).

**Q.** What about the binding signal [6] of the same sequence?
**A.** The binding signal was 7.62 upbm affinity estimate (log intensity, higher = more binding, comparable within an allelic series).

**Q.** What about the binding signal [8] of the same sequence?
**A.** Its binding signal is 7.57 upbm affinity estimate (log intensity, higher = more binding, comparable within an allelic series).

**Q.** How did the binding signal [1] turn out when ATTAGTTA was run?
**A.** Its binding signal is 8.55 upbm affinity estimate (log intensity, higher = more binding, comparable within an allelic series).

**Q.** What about the binding signal [8] of the same sequence?
**A.** The binding signal was 8.67 upbm affinity estimate (log intensity, higher = more binding, comparable within an allelic series).

**Q.** For ACGTTAGT, which binding signal [1] is on record?
**A.** The binding signal was 8.16 upbm affinity estimate (log intensity, higher = more binding, comparable within an allelic series).

**Q.** And the binding signal [2]?
**A.** The binding signal was 9.39 upbm affinity estimate (log intensity, higher = more binding, comparable within an allelic series).

**Q.** What about the binding signal [8] of the same sequence?
**A.** Its binding signal is 8.22 upbm affinity estimate (log intensity, higher = more binding, comparable within an allelic series).

**Q.** For ATCACAGA, which binding signal [1] is on record?
**A.** The binding signal was 8.15 upbm affinity estimate (log intensity, higher = more binding, comparable within an allelic series).

**Q.** And the binding signal [2]?
**A.** Its binding signal is 9.21 upbm affinity estimate (log intensity, higher = more binding, comparable within an allelic series).

**Q.** What about the binding signal [8] of the same sequence?
**A.** The binding signal was 8.16 upbm affinity estimate (log intensity, higher = more binding, comparable within an allelic series).

**Q.** With GTTATGCA as the sequence, how does the binding signal [1] read?
**A.** The binding signal was 8.13 upbm affinity estimate (log intensity, higher = more binding, comparable within an allelic series).

**Q.** What about the binding signal [2] of the same sequence?
**A.** The binding signal was 9.19 upbm affinity estimate (log intensity, higher = more binding, comparable within an allelic series).

**Q.** And the binding signal [8]?
**A.** Its binding signal is 8.22 upbm affinity estimate (log intensity, higher = more binding, comparable within an allelic series).

**Q.** CCTATTAC was tested. Which binding signal [1] did it give?
**A.** Its binding signal is 8.28 upbm affinity estimate (log intensity, higher = more binding, comparable within an allelic series).

**Q.** And the binding signal [2]?
**A.** Its binding signal is 10.8 upbm affinity estimate (log intensity, higher = more binding, comparable within an allelic series).

**Q.** And the binding signal [8]?
**A.** The binding signal was 8.28 upbm affinity estimate (log intensity, higher = more binding, comparable within an allelic series).
